# Mdm2 MdmX PPI: inhibitors of human Mdm2-MdmX association, primary screen, cell-based, luminescence, split luciferase, SaOS-2, uHTS; Protein Mdm4 (Homo sapiens) + E3 ubiquitin-protein ligase Mdm2 (Homo sapiens), …; SaOS-2 split-luciferase Mdm2/MdmX complementation; inhibition, % at 8 µM; 330,000 compounds, 3% hits; AID 485346, 2010;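 active = inhibition of at least 50% at 8 µM in the primary screen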
# Beta apoptosis: inhibitors of cytokine-induced beta cell apoptosis, primary screen, luminescence | 300,000 compounds, 0.8% hits | protection from apoptosis, % (test concentration not listed) | INS-1E cytokine-induced death, ATP luminescence, 48 h; percent of positive-control rescue, neutral wells zero;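 active = Every replicate reaches about 75%, or at least half do and their mean reaches it too, limit read from the data; inconclusive = At least half of replicates reach the limit but their mean does not; inactive = Under half of replicates reach the limit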;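 note: 0% = cytokine-treated negative control wells and 100% = positive control rescue; higher means more ATP so stronger rescue from cytokine killing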
# CSC inhib: cancer stem cell viability inhibitors, primary screen, luminescence; inhibition, % at 7.5 µM; cancer stem cell-like cells viability; 300,000 compounds, 1.1% hits; in the data active = inhibition above about 75%; inconclusive = no clear call, values can overlap the other calls; tested in HMLE shEcad cells
# MPTP inh: mitochondrial permeability transition pore inhibitors, primary screen, biochemical, isolated mouse mitochondria, absorbance | AID 602449, 2012 | inhibition, % at 10 µM | Ca2+ swelling absorbance, 30 min | 360,000 compounds, 1.4% hits;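 active = inhibition of 50% or more, scaled per plate between neutral and stimulator controls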;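 note: 0% = DMSO wells given calcium and 100% = 1 mM EGTA wells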
# Calb FLC: C. albicans growth inhibition with fluconazole, primary screen, CaCi-2 strain, Alamar Blue fluorescence | C. albicans CaCi-2 (fluconazole-resistant clinical isolate) + fluconazole, 48 h | growth inhibition, % (test concentration not listed) | 300,000 compounds, 0.57% hits;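 active = growth inhibition above about 58% in most replicates, limit read from the data, passing the limit was not always enough; inconclusive = exactly half the replicates above a set limit; inactive = most replicates below a set limit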;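 note: all wells also contain fluconazole at 8 µg/ml as a sub-toxic cotreatment; 0% = median of DMSO wells and 100% = median of geldanamycin control wells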
# SKKanGAS inh: S. pyogenes SKKanGAS growth inhibitors in kanamycin, primary screen, streptokinase expression inhibitor project, SKKanGAS strain, BacTiter-Glo luminescence; AID 1662, 2009; inhibition, % at 7.5 µM; 300,000 compounds, 1.3% hits; 6 h;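 active = mean replicate score, as percent of positive control median, at least 50; inconclusive = mean below 50 but one replicate at or above 50; inactive = mean and every replicate below 50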;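 note: strain carries kanamycin resistance gene driven by streptokinase promoter and grows in 40 µg/ml kanamycin; loss of luminescence reflects streptokinase promoter inhibition or plain growth inhibition; 0% = median of DMSO wells and 100% = positive control at its reference dose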
# Rh123 counter: fluorescence retest of MPTP screen hits in isolated mitochondria, single concentration; shares compounds with MPTP inh; membrane potential, Rhodamine 123 fluorescence; inhibition, % at 10 µM; 5,000 compounds, 78% hits; AID 624504, 2012; in the data active = inhibition above about 22%;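 note: 0% = DMSO vehicle and 100% = positive control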
# MPTP swell DR: mitochondrial permeability transition pore inhibitors, dose response, biochemical, absorbance, uHTS hits. isolated mitochondria swelling. IC50, µM. 780 compounds, 58% hits. shares compounds with MPTP inh; in the data active = IC50 below about 20 µM
# MPTP counter DR: fluorescent counter-screen in isolated mitochondria, dose response, counter-screen for MPTP inhibitor project, biochemical, fluorescence, uHTS hits; AID 651564, 2012; 780 compounds, 49% hits; shares compounds with MPTP inh; isolated mitochondria counterscreen, fluorescence read-out; IC50, µM; in the data active = IC50 below about 80 µM
# * marks the source's active call; other numbers are inactive results; i = inactive; ? = inconclusive; nt = not tested or not shown. An excerpt weighted towards active compounds, which were near 5.4% of everything screened.
SMILES,Mdm2 MdmX PPI,Beta apoptosis,CSC inhib,MPTP inh,Calb FLC,SKKanGAS inh,Rh123 counter,others
COc1ccc(NC(=O)c2ccccc2F)cc1Cl,-41,-5,0,0,3,0,nt,
CN1C(c2ccccc2)=NO[C@]1(C)c1ccccc1,2,-1,-2,2,0,1,nt,
COc1ccc(-n2nc(C(=O)NCCCN3CCCC3=O)c3c4ccccc4n(C)c3c2=O)cc1Cl,11,8,-11,0,11,24,nt,
O=C(NCCCCCCCCNC(=O)c1cccc2ccccc12)c1cccc2ccccc12,nt,nt,nt,1,nt,nt,nt,
O=C(CSc1nc2ccccc2o1)Nc1cc(C(F)(F)F)ccc1N1CCOCC1,29,0,3,3,0,2,nt,
NS(=O)(=O)c1ccc(CCNc2ncnc3sccc23)cc1,15,43,1,74*,-4,-4,81*,
S=C(NCCCc1ccccc1)Nc1ccc(Cl)cc1,10,0,-5,97*,-43,-7,91*,
Cc1csc2c(N3CCN(C(=S)Nc4ccc(C(F)(F)F)cc4)CC3)ncnc12,28,-4,20,97*,-3,35,92*,
COc1ccc(NS(=O)(=O)c2ccc3oc(SCc4ccc(F)cc4)nc3c2)cc1,22,25,72,60*,35,1,50*,
COc1ccc(-c2ccc(CCC(=O)O)n2NC(=O)c2ccc(O)cc2)cc1,18,-3,-1,0,-4,-3,nt,
Cc1cccn2c(=O)c3cc(C(=O)N4c5ccccc5CC4C)n(C)c3nc12 (configuration not stated),22,-2,56,1,3,5,nt,
Cc1ccc(Sc2cc(NCCCO)c([N+](=O)[O-])c3nonc23)cc1,24,-11,7,72*,0,4,34*,
COc1ccc(Br)cc1C(=O)NC(=S)Nc1c(C)n(C)n(-c2ccccc2)c1=O,12,5,-3,1,0,0,nt,
O=C(Nc1ccc(F)cc1)Nc1nnc(Cc2ccccc2F)s1,31,nt,nt,58*,7,-1,77*,
Cc1cccc2sc(N(CCN(C)C)C(=O)C3CCN(S(=O)(=O)c4cccs4)CC3)nc12,21,-9,nt,72*,-1,41,-18,MPTP swell DR=i;MPTP counter DR=>80
Oc1cccc2c(NC(=S)Nc3ccc(SC(F)F)cc3)cccc12,38,-3,-14,88*,18,10,88*,
CSCC[C@H](NC(=O)c1ccc(Cl)c([N+](=O)[O-])c1)c1nc2ccccc2[nH]1,12,-1,8,59*,-12,-1,83*,
S=C(NCc1ccco1)Nc1ccc(Oc2ccccc2)cc1,-1,2,19,78*,-4,5,85*,
COCc1cc(C)nc(OCC(=O)N/N=C/c2cc(C)n(-c3c(C)cccc3C)c2C)c1C#N,34,2,-17,56*,0,2,0,MPTP swell DR=7.9*;MPTP counter DR=>80
COc1cc(C(O)c2nc(-c3cc4ccccc4o3)cs2)ccc1F (configuration not stated),nt,nt,nt,59*,nt,nt,80*,
Fc1cccc(NC(=S)NCCc2ccccc2)c1,-7,5,3,71*,-60,-10,87*,
CCSc1nsc(NC(=O)Nc2ccccc2Cl)n1,nt,nt,nt,63*,nt,nt,90*,
COc1ccc(Nc2cc(C)c3c(O)cccc3n2)cc1,19,2,33,36,1,7,nt,
Cc1ccc(-c2cc(C(=O)Nc3cccnc3)[nH]n2)c(O)c1C,-15,0,7,62*,-4,0,71*,
COc1cc2c(cc1OC)C(c1ccc(Br)cc1)CC(=O)N2 (configuration not stated),21,-1,-25,0,-6,1,nt,
SMILES,Mdm2 MdmX PPI,Beta apoptosis,CSC inhib,MPTP inh,Calb FLC,SKKanGAS inh,Rh123 counter,others
Cc1c(/C=N\NC(=O)C2COc3ccccc3O2)c2ccccc2n1C (configuration not stated),nt,-4,52,1,-6,1,nt,
O=C(CSc1nc(Nc2ccccc2)nc(N2CCOCC2)n1)Nc1ccc([N+](=O)[O-])cc1,27,2,33,74*,27,22,70*,
Cc1cccc(C)c1NC(=O)COC(=O)CNC(=O)C1CCCCC1,9,nt,nt,-3,nt,nt,nt,
C=CCn1c(-c2ccc(S(=O)(=O)N3CCOCC3)cc2)csc1=Nc1ccccc1,1,6,27,58*,-4,7,100*,
O=C(CSc1nc2ccccc2o1)Nc1ccc(Cl)cc1,-10,-16,2,42,-35,25,nt,
O=C(NNc1ccccc1Br)C(=O)n1ccc2ccccc21,-6,-11,85*,57*,-22,12,57*,
O=C(c1cc(COc2cccc(C(F)(F)F)c2)on1)N1CCC(c2ccncc2)CC1,26,111*,31,97*,?,-23,99*,
Cc1[nH]n(-c2ccccc2)c(=O)c1-c1ccccc1,-1,0,6,-9,-7,-2,nt,
COc1ccc(NC(=S)NNC(=S)Nc2cccc(C(F)(F)F)c2)cc1,27,23,68,69*,-1,7,72*,
CC(=O)N1CCC(N(CCCOC(C)C)S(=O)(=O)c2ccc([N+](=O)[O-])cc2)CC1,8,1,-1,0,-4,1,nt,
NS(=O)(=O)c1ccc(NC(=S)Nc2cc(Cl)c(Cl)cc2Cl)cc1,-8,-4,-5,88*,5,-4,92*,
N#Cc1cc(NC(=O)c2ccc(Cl)cc2)ccc1Sc1ccccc1,nt,nt,nt,73*,nt,nt,96*,
CCCCc1nnc(NC(=O)C2CCN(c3ncnc4sc(C)c(C)c34)CC2)s1,-17,nt,-7,1,2,-1,nt,
N#C/C(=C\c1ccc(Sc2ccccc2)o1)c1nc2ccccc2[nH]1,-84,nt,8,94*,-1,7,68*,
O=C1c2ccccc2C(c2nnnn2-c2ccc3c(c2)OCCO3)N1CCc1ccc(O)cc1 (configuration not stated),nt,nt,nt,0,nt,nt,nt,
Cc1cn([C@H]2C[C@H](O)[C@@H](CNCc3ccc(Oc4cc(-n5cccn5)ncn4)cc3)O2)c(=O)[nH]c1=O,nt,nt,nt,-2,nt,nt,nt,

# Screening results as filed in PubChem.
